Molecules are shown by their SMILES. Hit rate of the full screen: of about 39,000 compounds, about 3,300 (8.5%) were called active. For the sample, actives were picked, then their nearest neighbours and some compounds at random.

For this experiment, the system named is HepG2. The experiment in a line: cytotoxicity call (relative viability < 0.9). The conditions noted are these: 10 µM.
With `Cc1noc(C)c1S(=O)(=O)Nc1ccc2c(c1)CC(=O)N([C@@H](C)CO)C[C@@H](C)[C@@H](CN(C)Cc1ccncc1)O2`, the cytotoxicity call was “inactive”.

As to `COc1ccc(CN(C)C[C@@H]2OCCCC[C@@H](C)Oc3ccc(NC(=O)Nc4ccc(OC)cc4)cc3C(=O)N([C@H](C)CO)C[C@@H]2C)cc1`, the cytotoxicity call was “inactive”.

For the compound `COc1ccc(S(=O)(=O)N(C)C[C@H]2OCCCC[C@H](C)Oc3ccc(NC(=O)Nc4c(C)noc4C)cc3C(=O)N([C@@H](C)CO)C[C@@H]2C)cc1`, the cytotoxicity call is “active”.

Take `C[C@H](CO)N1C[C@H](C)[C@H](CN(C)C(=O)CN(C)C)Oc2ncc(C#CC(C)(C)O)cc2C1=O`: the cytotoxicity call was “inactive”.

With `C[C@@H]1CN([C@H](C)CO)C(=O)c2cccc(NC(=O)c3cnccn3)c2O[C@H]1CN(C)S(C)(=O)=O`, the cytotoxicity call was “inactive”.

`O=C(C[C@H]1C[C@@H]2c3cc(NC(=O)NC4CCCC4)ccc3O[C@@H]2[C@H](CO)O1)NCc1ccc(-c2ccccc2)cc1`: the cytotoxicity call was “active”.

For `O=C(C[C@H]1CC[C@@H]2[C@H](COC[C@@H](O)CN2C(=O)c2ccccc2F)O1)N1CCN(c2ccccc2)CC1`, the cytotoxicity call was “inactive”.

For the compound `C[C@@H]1CCCCO[C@@H](CN(C)S(=O)(=O)c2ccc(Cl)cc2)[C@H](C)CN([C@H](C)CO)C(=O)c2cc(NC(=O)NC3CCCCC3)ccc2O1`, the cytotoxicity call was “active”.

`C[C@@H]1CN([C@@H](C)CO)C(=O)c2cc(NC(=O)Nc3ccc(C(F)(F)F)cc3)ccc2O[C@@H](C)CCCCO[C@H]1CN(C)S(=O)(=O)c1ccc(F)cc1`: the cytotoxicity call was “inactive”.

`C[C@@H]1CN([C@@H](C)CN=[N+]=[N-])C(=O)c2cc(NC(=O)Nc3ccccc3)ccc2O[C@@H](C)CCCCO[C@H]1CN(C)S(=O)(=O)c1ccc(F)cc1`: the cytotoxicity call was “active”.

With `CO[C@H]1CN(C)C(=O)c2ccc(NS(=O)(=O)c3ccccc3)cc2OC[C@H](C)N(C(=O)NC(C)C)C[C@@H]1C`, the cytotoxicity call is “inactive”.

On to `C[C@H]1CN([C@@H](C)CO)C(=O)c2cc(NS(C)(=O)=O)ccc2O[C@@H]1CN(C)C(=O)Nc1ccc(C(F)(F)F)cc1`, for which the cytotoxicity call was “inactive”.

As to `CCCCS(=N)(=O)CC[C@@H](N)C(=O)O` (stereo not given in full), the cytotoxicity call is “inactive”.

On to `C[C@@H]1CN([C@H](C)CO)C(=O)c2cc(NC(=O)NC3CCCCC3)ccc2O[C@H]1CN(C)Cc1ccc(-c2ccccc2)cc1`, for which the cytotoxicity call is “inactive”.

In the case of `O=C(C1=C[C@H](c2coc3ccccc3c2=O)C[C@H](OCc2ccc(CO)cc2)O1)N1CCCCCCC1`, the cytotoxicity call was “inactive”.

For `Cc1ccc(S(=O)(=O)N2CCNCC2)cc1`, the cytotoxicity call was “inactive”.

On to `[N-]=[N+]=NCc1ccccc1C[C@]1(C(=O)NCc2ccccc2)N=C(c2ccc(OCCCO)cc2)O[C@H]1c1ccccc1`, for which the cytotoxicity call was “active”.

In the case of `COCCOC(=O)N1C(=O)[C@@]2(c3ccccc31)[C@H](C(=O)Nc1nc3ccccc3s1)[C@H]1C(=O)O[C@H](c3ccccc3)[C@H](c3ccccc3)N1[C@@H]2c1ccccc1OCCO`, the cytotoxicity call is “inactive”.

Regarding `CCOC(=O)N(C)C[C@H]1OCc2cn(nn2)CCCC(=O)N([C@H](C)CO)C[C@@H]1C`, the cytotoxicity call was “inactive”.

Take `CCCSc1ccc2nc(NC(=O)OC)[nH]c2c1`: the cytotoxicity call is “active”.

In the case of `Cc1noc(C)c1S(=O)(=O)Nc1cccc2c1O[C@H](CN(C)C(=O)NC1CCCCC1)[C@H](C)CN([C@@H](C)CO)C2=O`, the cytotoxicity call was “inactive”.

`COc1ccc(S(=O)(=O)Nc2ccc3c(c2)C(=O)N([C@H](C)CO)C[C@@H](C)[C@@H](CN(C)CC2CCCCC2)OCCCC[C@@H](C)O3)cc1`: the cytotoxicity call was “active”.

In the case of `C[C@H](CO)N1C[C@H](C)[C@H](CN(C)S(=O)(=O)c2ccc(F)cc2)OCCCC[C@H](C)Oc2ccc(NC(=O)Cc3ccccc3)cc2C1=O`, the cytotoxicity call was “inactive”.

In the case of `COc1ccc(CN(C)C[C@H]2Oc3c(NC(=O)c4ccc(-c5nccs5)cc4)cccc3C(=O)N([C@@H](C)CO)C[C@H]2C)cc1`, the cytotoxicity call was “inactive”.

As for `C[C@H]1CN([C@@H](C)CO)C(=O)c2cccc(NS(=O)(=O)c3ccc(Cl)cc3)c2O[C@H]1CN(C)Cc1ccc(Oc2ccccc2)cc1`, the cytotoxicity call was “inactive”.

As to `CCS(=O)(=O)N1C[C@]2(CN(C2)S(=O)(=O)c2cn(cn2)C)c2c(n(c3cc(ccc23)OC)C)[C@@H]1CO`, the cytotoxicity call was “inactive”.

Consider `C[C@H](CO)N1C[C@H](C)[C@@H](CN(C)C(=O)c2cccc(F)c2)Oc2cc(-c3ccncc3)ccc2S1(=O)=O`, for which the cytotoxicity call is “inactive”.

`C[C@@H]1CCCCO[C@H](CN(C)S(=O)(=O)c2ccc(Cl)cc2)[C@@H](C)CN([C@@H](C)CO)C(=O)c2cc(NC(=O)Nc3cccc4ccccc34)ccc2O1`: the cytotoxicity call was “inactive”.

Turning to `COc1cccc(CN(C)C[C@@H]2OCc3ccccc3-c3c(n(C)c4ccccc34)C(=O)N([C@@H](C)CO)C[C@H]2C)c1`, the cytotoxicity call is “inactive”.

In the case of `COc1cccc(NC(=O)N(C)C[C@@H]2Oc3cc(C#CC4(O)CCCC4)ccc3S(=O)(=O)N([C@@H](C)CO)C[C@@H]2C)c1`, the cytotoxicity call was “inactive”.

For `C[C@@H]1CCCCO[C@@H](CN(C)Cc2ccc(C(F)(F)F)cc2)[C@H](C)CN([C@H](C)CO)C(=O)c2cc(NC(=O)CCCN(C)C)ccc2O1`, the cytotoxicity call is “inactive”.

Turning to `COc1ccc(S(=O)(=O)Nc2ccc3c(c2)C(=O)N([C@@H](C)CO)C[C@@H](C)[C@@H](CN(C)Cc2ccc(-c4ccccc4)cc2)O3)cc1`, the cytotoxicity call was “active”.

With `C[C@@H]1CN([C@@H](C)CO)C(=O)c2cc(C#CCN(C)C)cnc2O[C@H]1CN(C)Cc1ccc(C(=O)O)cc1`, the cytotoxicity call is “inactive”.

As to `C[C@H]1CN([C@@H](C)CO)C(=O)c2cc(NC(=O)Nc3ccc(F)cc3)ccc2O[C@@H]1CN(C)Cc1ccc(Cl)c(Cl)c1`, the cytotoxicity call was “inactive”.

For `COc1ccc(CN(C)C[C@H]2OCCCC[C@@H](C)Oc3ccc(NS(=O)(=O)c4ccc(OC)cc4)cc3C(=O)N([C@H](C)CO)C[C@H]2C)cc1`, the cytotoxicity call is “inactive”.

As to `COc1ccc(S(=O)(=O)Nc2ccc3c(c2)C(=O)N([C@H](C)CO)C[C@@H](C)[C@H](CN(C)C(=O)C2CCCCC2)OCCCC[C@@H](C)O3)cc1`, the cytotoxicity call was “inactive”.

As to `NCc1cn(-c2ccccc2)nc1C12CC3CC(CC(C3)C1)C2`, the cytotoxicity call was “active”.

Turning to `O=C(OOC(=O)c1ccccc1)c1ccccc1`, the cytotoxicity call was “active”.

For `CCOc1ccc(-n2c([C@@H](C)N(Cc3cccnc3)C(=O)Cc3ccc(F)c(C(F)(F)F)c3)nc3ncccc3c2=O)cc1`, the cytotoxicity call is “inactive”.

`C[C@H](CO)N1C[C@H](C)[C@H](CN(C)C(=O)Nc2ccc(F)cc2)Oc2c(NC(=O)Nc3ccc(C(F)(F)F)cc3)cccc2C1=O`: the cytotoxicity call is “active”.

As for `CC(C)N1C[C@H](C)[C@@H](CN(C)Cc2ccc(Oc3ccccc3)cc2)Oc2c(C(=O)Nc3ccncc3)cccc2C1=O`, the cytotoxicity call is “inactive”.

In the case of `COc1ccc(S(=O)(=O)Nc2ccc3c(c2)C(=O)N([C@@H](C)CO)C[C@@H](C)[C@H](CN(C)S(=O)(=O)c2ccccc2)O3)cc1`, the cytotoxicity call is “inactive”.

As to `Cc1noc(C)c1NC(=O)Nc1cccc2c1O[C@@H](CN(C)S(=O)(=O)c1ccccc1)[C@H](C)CN([C@H](C)CO)C2=O`, the cytotoxicity call was “inactive”.

Turning to `NC(=O)NCC#Cc1ccc2c(c1)[C@]1(C(=O)N2)[C@H](C(N)=O)[C@H]2C(=O)O[C@H](c3ccccc3)[C@H](c3ccccc3)N2[C@@H]1c1ccccc1OCCO`, the cytotoxicity call was “inactive”.

Take `COc1ccc(CN(C)C[C@H]2OCCCC[C@@H](C)Oc3ccc(NC(=O)Nc4ccccc4)cc3C(=O)N([C@H](C)CO)C[C@@H]2C)cc1`: the cytotoxicity call is “inactive”.

Turning to `C=CCC[C@@H](Cc1ccc(F)cc1)C(=O)OC[C@@H](Cc1c[nH]c2ccccc12)NC(=O)[C@@H](CC=C)CC(=O)N[C@H](CO)Cc1ccccc1`, the cytotoxicity call was “inactive”.

For the compound `CC(=O)OC1CCC2(C)C(CC(OC(C)=O)C3(C)C2CCC2(C)C(c4ccoc4)OC(=O)C4OC423)C1(C)C` (stereo not drawn) [3beta-ACETOXYDEOXODIHYDROGEDUNIN ], the cytotoxicity call is “inactive”.

As to `C[C@@H]1CCCCO[C@H](CN(C)S(C)(=O)=O)[C@H](C)CN([C@@H](C)CO)C(=O)c2cc(NC(=O)CCCN(C)C)ccc2O1`, the cytotoxicity call was “inactive”.

Turning to `C[C@H](CO)N1C[C@H](C)[C@H](CN(C)C(=O)Nc2ccc3c(c2)OCO3)Oc2cc(C#Cc3ccncc3)ccc2S1(=O)=O`, the cytotoxicity call was “inactive”.

For `C[C@@H]1CN([C@@H](C)CO)C(=O)Cc2cc(NC(=O)Nc3ccc(C(F)(F)F)cc3)ccc2O[C@H]1CN(C)C(=O)Nc1cccc2ccccc12`, the cytotoxicity call was “inactive”.

Take `C[C@H](CO)N1C[C@H](C)[C@@H](CN(C)CC2CC2)Oc2ccc(NC(=O)CCN3CCOCC3)cc2CC1=O`: the cytotoxicity call was “inactive”.

For `C[C@H]1CN([C@@H](C)CO)C(=O)c2cc(NC(=O)Nc3cccc4ccccc34)ccc2O[C@@H]1CN(C)Cc1ccc2c(c1)OCO2`, the cytotoxicity call is “inactive”.

On to `CO[C@@H]1CN(C)C(=O)c2cc(NS(=O)(=O)c3cn(C)cn3)ccc2OC[C@H](C)N(CC2CC2)C[C@@H]1C`, for which the cytotoxicity call was “inactive”.

Consider `Cc1noc(C)c1NC(=O)N(C)C[C@@H]1Oc2ccc(NC(=O)c3ccncc3)cc2CC(=O)N([C@@H](C)CO)C[C@H]1C`, for which the cytotoxicity call is “inactive”.

Regarding `C[C@H]1CCCCO[C@@H](CN(C)S(=O)(=O)c2cccs2)[C@@H](C)CN([C@@H](C)CO)C(=O)c2cc(NC(=O)Nc3ccc(F)cc3)ccc2O1`, the cytotoxicity call was “active”.

`COc1ccc(NC(=O)N(C)C[C@@H]2OCCCC[C@H](C)Oc3ccc(NS(=O)(=O)c4ccc(Cl)cc4)cc3C(=O)N([C@H](C)CO)C[C@@H]2C)cc1`: the cytotoxicity call is “inactive”.

`Nc1cccc(OCc2ccccc2)c1`: the cytotoxicity call was “inactive”.

As for `O=C(C[C@H]1CC[C@H]2[C@@H](COC[C@@H](O)CN2C(=O)c2ccc(F)cc2)O1)NCCCN1CCOCC1`, the cytotoxicity call is “inactive”.

On to `C[C@H](CO)N1C[C@H](C)[C@@H](CN(C)CC2CCCCC2)Oc2ccc(NC(=O)Nc3cccc4ccccc34)cc2CC1=O`, for which the cytotoxicity call was “inactive”.

As for `C[C@@H]1CCCCO[C@@H](CN(C)C(=O)Nc2cccc3ccccc23)[C@H](C)CN([C@@H](C)CO)C(=O)c2cc(NC(=O)c3ccccc3)ccc2O1`, the cytotoxicity call was “active”.

The record behind these values is the antibiotic and cytotoxicity screens of Wong et al. (2023).
